Data: the supplement of paper PMC9262897, “Low-cost anti-mycobacterial drug discovery using engineered E. coli” (Nature Communications, 2022)
Structures can show the parent of a compound that is named as a salt. ± gives the standard deviation of the averaged measurements.

System: E. coli TESEC Mtb Alr
Assay: growth (OD600 after 10 h); higher = more growth (less inhibition)
Conditions: compound 0.1 mM
Description: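 TESEC Mtb Alr E. coli, or the Alr+ wild-type control, in 384-well plates with Prestwick library compounds at 0.1 mM and 1% DMSO, across arabinose induction levels of 1E3 to 1E7 nM. Growth is read as OD600 after 10 h at 37 °C in triplicate biological replicates.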

[1] = arabinose 1000 nM, raw OD600 reference: median of DMSO wells 0.294, cell-free background 0.041
[2] = arabinose 10000 nM, raw OD600 reference: median of DMSO wells 0.264, cell-free background 0.041
[3] = arabinose 100000 nM, raw OD600 reference: median of DMSO wells 0.201, cell-free background 0.041
[4] = arabinose 1000000 nM, raw OD600 reference: median of DMSO wells 0.193, cell-free background 0.041
[5] = arabinose 10000000 nM, raw OD600 reference: median of DMSO wells 0.146, cell-free background 0.041

## CN1CCC2(C)c3cc(O)ccc3N(C)C12 (single isomer, unassigned; (-)) [(-)-Eseroline fumarate salt]
[1]
  growth: 0.287 ± 0.014
[2]
  growth: 0.306 ± 0.0086
[3]
  growth: 0.312 ± 0.015
[4]
  growth: 0.168 ± 0.0079
[5]
  growth: 0.19 ± 0.0049

## O=c1[nH]oc2c1CCNC2 [THIP Hydrochloride]
[1]
  growth: 0.316 ± 0.0096
[2]
  growth: 0.266 ± 0.0055
[3]
  growth: 0.2 ± 0.019
[4]
  growth: 0.194 ± 0.014
[5]
  growth: 0.136 ± 0.0034

## CN(C)[C@@H]1C(=O)C(C(N)=O)=C(O)[C@@]2(O)C(=O)C3=C(O)c4c(O)cccc4[C@@](C)(O)[C@H]3C[C@@H]12 [Tetracycline hydrochloride]
[1]
  growth: 0.0426 ± 0.0035
[2]
  growth: 0.04053 ± 0.00032
[3]
  growth: 0.0418 ± 0.0011
[4]
  growth: 0.04083 ± 0.00025
[5]
  growth: 0.0422 ± 0.00068

## COc1cc2c(c(OC)c1OC)-c1ccc(OC)c(=O)cc1[C@@H](NC(C)=O)CC2 [Colchicine]
[1]
  growth: 0.262 ± 0.034
[2]
  growth: 0.267 ± 0.0042
[3]
  growth: 0.204 ± 0.025
[4]
  growth: 0.185 ± 0.0039
[5]
  growth: 0.144 ± 0.0049

## CC(=O)OCC(=O)[C@H]1CC[C@H]2[C@@H]3CC[C@H]4C[C@H](O)CC[C@]4(C)[C@H]3C(=O)C[C@]12C [Alfadolone acetate]
[1]
  growth: 0.196 ± 0.003
[2]
  growth: 0.222 ± 0.0029
[3]
  growth: 0.194 ± 0.0054
[4]
  growth: 0.153 ± 0.0021
[5]
  growth: 0.109 ± 0.0024

## CC(C)[N+](C)(CCC(C(N)=O)(c1ccccc1)c1ccccc1)C(C)C [Isopropamide iodide]
[1]
  growth: 0.285 ± 0.0086
[2]
  growth: 0.248 ± 0.0032
[3]
  growth: 0.199 ± 0.015
[4]
  growth: 0.147 ± 0.0039
[5]
  growth: 0.142 ± 0.0052

## c1ccc2c(c1)Nc1ccccc1S2 [Phenothiazine]
[1]
  growth: 0.215 ± 0.0099
[2]
  growth: 0.265 ± 0.011
[3]
  growth: 0.209 ± 0.015
[4]
  growth: 0.198 ± 0.013
[5]
  growth: 0.201 ± 0.0046

## O=c1c2ccccc2[se]n1-c1ccccc1 [Ebselen]
[1]
  growth: 0.295 ± 0.02
[2]
  growth: 0.261 ± 0.0064
[3]
  growth: 0.236 ± 0.027
[4]
  growth: 0.224 ± 0.017
[5]
  growth: 0.164 ± 0.0046
